Shown are actives, neighbours in structure and some others; about 21% of the full set was active somewhere.
MRP1 act: H69AR viability gain despite doxorubicin, primary screen, MRP-1 activator project, H69AR cells, CellTiter-Glo | viability rescue | viability increase, % at 10 µM | 140,000 tested, 0.61% active | AID 799, 2007;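 active = viability gain under doxorubicin at or above a set limit, the compound median plus 3 SD, cut at about 4.7% in these data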;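 also: MRP-1 overexpressing cells given doxorubicin 25 µM after compound pretreatment; 18-22 h compound pretreatment then 72 h with doxorubicin before readout; 0% = doxorubicin-only wells and 100% = vehicle-treated cells without doxorubicin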
CYP2C19 inh: blockers of cytochrome P450 2C19 activity – biochemical, luminescence, ADME assay, primary screen; P33261; CYP2C19 Supersomes, luciferin-H EGE luminescence, 30 min; inhibition, % at 5 µM; 96,000 tested, 21% active;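 active = CYP2C19 inhibition above a set limit at 5 µM in the primary screen, cut at about 50% in these data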;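 also: plate controls were negative control wells for no effect and 2.5 mM tranylcypromine positive control for full effect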
Target sequence (P33261 whole entry, looked up): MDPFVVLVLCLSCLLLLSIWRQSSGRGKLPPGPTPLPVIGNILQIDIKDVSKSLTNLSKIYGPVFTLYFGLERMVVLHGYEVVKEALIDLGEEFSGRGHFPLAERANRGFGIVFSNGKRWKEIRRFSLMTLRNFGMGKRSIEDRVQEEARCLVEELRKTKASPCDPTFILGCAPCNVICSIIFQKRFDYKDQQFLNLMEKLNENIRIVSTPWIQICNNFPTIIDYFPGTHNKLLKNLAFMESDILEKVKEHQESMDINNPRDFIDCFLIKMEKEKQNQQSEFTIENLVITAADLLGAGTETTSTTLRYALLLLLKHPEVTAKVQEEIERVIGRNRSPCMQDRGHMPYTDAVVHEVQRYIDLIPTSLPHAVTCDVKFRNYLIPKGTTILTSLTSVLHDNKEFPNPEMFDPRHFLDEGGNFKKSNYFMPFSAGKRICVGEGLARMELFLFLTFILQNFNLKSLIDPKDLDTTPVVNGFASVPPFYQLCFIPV
CYP2C19 activ: human CYP2C19 activators, primary screen, biochemical, luminescence; Cytochrome P450 2C19 (Homo sapiens), P33261; recombinant CYP2C19, luciferin-H EGE luminescence; hits give high values; 0 = fully inhibited enzyme, 1 = untreated enzyme; activation factor at 5 µM; 96,000 tested, under 10 active; AID 1025, 2008;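 active = activation factor of at least 2 at 5 µM in the primary screen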;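 also: 0 = wells with 2.5 mM tranylcypromine and 1 = vehicle-only wells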
CYP2C9 inhib: blockers of cytochrome P450 2C9 activity – biochemical, luminescence, ADME assay, primary screen; inhibition, % at 5 µM; 96,000 tested, 20% active; CYP2C9 Supersomes, luciferin-H conversion; P11712;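 active = blocking of liver enzyme CYP2C9 beyond about 50% at 5 µM, limit read from the data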
MRP resist rev: reversal of MRP1-mediated doxorubicin resistance, primary screen, H69AR cells, doxorubicin co-treatment; 85,000 tested, 0.04% active; H69AR cells + 2 uM doxorubicin, CellTiter-Glo, 72 h; differential viability (reversal), % at 10 µM; AID 602, 2007;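 active = viability drop by adding the cancer drug above about 55%, with treated viability meeting a 40% cutoff, limit read from the data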;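 also: viability without doxorubicin minus viability with 2 µM doxorubicin for each compound; larger differential means the compound sensitizes cells more to doxorubicin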
CYP2C9 activ: human CYP2C9 activators, primary screen, biochemical, luminescence; Cytochrome P450 2C9 (Homo sapiens), P11712; recombinant CYP2C9, luciferin-H conversion; hits give high values; factor 1 = untreated enzyme, 0 = blocked; activation factor at 5 µM; 96,000 tested, 1.4% active;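 active = activation factor of 2 or more for CYP2C9 at a 5 µM dose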;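 also: 0 = sulfaphenazole-blocked wells and 1 = vehicle-only wells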
* = called active by the depositor; . = no result given.

SMILES	MRP1 act	CYP2C19 inh	CYP2C19 activ	CYP2C9 inhib	MRP resist rev	CYP2C9 activ
Cn1c2c(c(=O)n(C)c1=O)C(c1ccc(Cl)cc1)C(C#N)=C(N)O2 (stereo unspecified)	-2	.	.	.	.	.
CCOc1ccc(/C=C2\N=C(c3cccs3)OC2=O)cc1OC	-2	.	.	.	.	.
O=c1[nH]c(C2CCCN(S(=O)(=O)c3ccc(F)cc3)C2)nc2c1nnn2Cc1ccccc1 (stereo unspecified)	-1	6	0.9	18	29	0.8
COC(=O)C1=C(C)NC(=O)/C1=C\c1cc(C)n(-c2cc(C)cc(C)c2)c1C	4	82*	0.2	92*	-1	0.1
COc1ccc(-n2nnnc2-c2ccccc2)cc1	-5	76*	0.2	35	-27	0.6
C=CCn1sc(=N)c(C#N)c1N	-2	-6	1.1	16	3	0.8
Cc1ccc(CNC(=O)CSc2ncccn2)cc1	-1	77*	0.2	14	3	0.9
Cc1ccc(-c2noc(CSc3nnc(-c4ccncc4)n3-c3ccc(C)cc3)n2)cc1	-4	86*	0.1	84*	-12	0.2
Clc1ccccc1-c1nnc2sc(CCc3ccccc3)nn12	-5	88*	0.1	53*	-4	0.5
COC(=O)c1sc(=S)sc1C(=O)OC	-1	52*	0.5	24	-15	0.8
COC(=O)Nc1ccc(S(=O)(=O)NCCO)cc1	-2	-5	1.1	6	.	0.9
COc1cc(NC(=O)Cn2nc(C(F)(F)F)c(Br)c2C)cc([N+](=O)[O-])c1	-3	.	.	.	.	.
O=C(C(Cc1ccccc1)n1cccc1)N1CCN(c2cccc(Cl)c2)CC1 (stereo unspecified)	-3	82*	0.2	70*	-14	0.3
Cc1c(Cl)ccc2c1NC(=O)[C@]21N[C@@H](CCC(N)=O)[C@H]2C(=O)N(c3ccc(F)cc3)C(=O)[C@H]21	-1	27	0.7	29	6	0.7
Cc1ccc(NC(=O)CCC(=O)n2nc(C)cc2C)c(C)c1	0	-5	1.1	-24	.	1.2
Cc1ccc(S(=O)(=O)N2c3cc(C)ccc3OCC2C(C)(C)C)cc1 (stereo unspecified)	-3	4	1	50*	.	0.5
O=C(CN1CCN(S(=O)(=O)c2ccc(Br)cc2)CC1)Nc1ccc2c(c1)OCCO2	-3	78*	0.2	35	-16	0.7
CC1CCN(c2nc3c(c(=O)[nH]c(=O)n3C)n2CCSc2nc3ccccc3o2)CC1	-1	2	1	11	-3	0.9
COc1cc(C)c(Br)cc1S(=O)(=O)NCc1ccccc1	0	65*	0.3	-38	.	1.4
N/C(Cc1cccs1)=N\OC(=O)COc1ccc(Br)cc1	5.3*	6	0.9	10	-3	0.9
CC(C)Cc1nc2oc3c(N4CCN(CCO)CC4)ncnc3c2c2c1CCCC2	-3	60*	0.4	67*	-10	0.3
CCCCC(=O)Nc1ncc(Br)s1	-3	76*	0.2	37	-2	0.6
Cc1ccccc1NC(=O)c1cc(S(=O)(=O)c2ccccc2)ccc1Cl	-2	6	0.9	1	.	1
Cc1ccc(C(=O)Cn2c(C(=O)/C=C/c3ccccc3)nc3ccccc32)cc1	-2	4	1	-11	.	1.1
CCOC(=O)c1[nH]c(Cc2[nH]c(C(=O)OCC)c(C)c2CCC(=O)OC)c(CCC(=O)OC)c1C	-1	58*	0.4	72*	2	0.3
O=C(O)c1cc(-c2ccccc2)n[nH]1	-3	.	.	.	10	.
Cc1ccccc1OCCn1c(=O)sc2ccccc21	-1	.	.	.	9	.
COc1ccc(/C=N/NC(=O)CN2CCSCC2)c(OC)c1	1	.	.	.	.	.
O=C(Nc1ccccc1OC(F)F)c1ccccc1	1	6	0.9	-19	.	1.2

Screens (PubChem BioAssay)
